T1: FBXL12, Q9NXK8
T1 chain: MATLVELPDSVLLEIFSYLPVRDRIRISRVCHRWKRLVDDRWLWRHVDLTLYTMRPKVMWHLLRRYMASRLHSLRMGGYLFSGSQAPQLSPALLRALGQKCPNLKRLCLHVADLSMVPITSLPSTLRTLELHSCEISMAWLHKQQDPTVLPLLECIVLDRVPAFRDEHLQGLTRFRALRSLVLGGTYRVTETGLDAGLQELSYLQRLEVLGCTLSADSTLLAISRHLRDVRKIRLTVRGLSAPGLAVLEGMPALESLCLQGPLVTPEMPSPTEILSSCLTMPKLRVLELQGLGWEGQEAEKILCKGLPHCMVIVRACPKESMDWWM

B1: FBXL12_hotspot_23_49 (protein)
chain: MRTLRIHLVSRDPEQNRAAARYAAELATRAVLHGWRVVLSGDDRRTVAAAHAVARVVEEVTGKEVEVTEPLHPEEEPLAEELAEELRPVVEAAKAAELAA
B2: FBXL12_hotspot_35_59 (protein)
chain: MRTVRVVFRGTSPEGARYMALAAALAAKELGARVEIEIDPNESREVRIIAGALMVLAEGRSLEEVVEELGLTEEEVEEMKRIAEELRKETERLAAELRAR
B3: FBXL12_hotspot_23_45 (protein)
chain: MRKLVITFAEAPDEEMVKATYYATKLALLAAEHGWEIVLRADNAVTGMAARIVAEAVEKRTGKKVEVIVKEDPSTKERAEKLAPKYEAAVEKAIAEVEAS
B4: FBXL12_hotspot_54_69 (protein)
chain: KTVLIVVEAETLPALERSLATALEIARGLRAAGVRVEVRIRVRHPDVAAAAEAATRAAAEFRELGAERIEVEIETATEEDRERAEAARRETEARLAAEKA
B5: FBXL12_hotspot_23_44 (protein)
chain: MRLLRISLVEKPPEELRAGALYQAEVAALAILEGWEVEIEAEHPEAVAAAHAIARALREVTGKEVKVSRPLKPEERPLAEELLPELIAAIRAAIAAHRAR
B6: FBXL12_hotspot_54_66 (protein)
chain: KTVTLVVRAETVEALRTTLATALAIAEGLLAAGITVRVEIRARSEDVLEATRLATRAAERLEALGAEDIRVEVEVETEEERREVERVAEEERRRERERRA
B7: FBXL12_hotspot_54_70 (protein)
chain: KVVTIRVRAETIEAARRTVETAVEIARGLREAGIEVEVELELEAEDVEAAARLAAEARHAFERIGARRIEVRLRLARPEDAPVFERLFAEELERLRREEE
B8: FBXL12_hotspot_20_43 (protein)
chain: MLLIRARLVGTREQMITTLRYAAAVVRALAERRRAANDATPEALALLEELARLYEEAAERLEAAPEEEWPAIRAATAAEQARLNERLEAELEAQERERAA
B9: FBXL12_hotspot_24_51 (protein)
chain: QTITLVVRADLDLDPRDSPEEKRARLRAAVEGFLGSVETGIALADLMAARGRGAVDREAFEAAAAALLAAAEALGEADLAARVRAARARFLAAADRLEAA
B10: FBXL12_hotspot_28_56 (protein)
chain: AKRTVIVKGPPEQRAELMLKLAKAILEKSKELYKELKKVKDKDEEKVKELLEKLEKLADLAKSLLENAKKTLPKEYEEVVKEIEKLTKEVEKILKEAKKL
B11: FBXL12_hotspot_54_68 (protein)
chain: KTVLLVVRATTVEALRRTLETAVAIAEGLLAAGHRVRVEIRVDSEDVLEATRLATRAAERLEALGAEDIRVEVRVETEEEKEEVERVAEETRREERERRA
B12: FBXL12_hotspot_28_52 (protein)
chain: MKVEVRVSGDPEQVAAQLLALLEAMTKIAKELAKELKKTKETDPSKVEEKRKEAEEAAEKIRSMVESILRQAESLSPEQQAQVRAAAEETFKALEELEKT
B13: FBXL12_hotspot_52_63 (protein)
chain: MRTVTIVVSVESPDMEMARRTTETAAAIAEGLAAAGVRVVLVVRAAHADALAFATRRLAEVAARLGAELRVETHPSLDPAEVAAIAAAARAAAAAAAAAA
B14: FBXL12_hotspot_23_47 (protein)
chain: MRTLVLSTFGTAPEDREASLEYAARLIVAAGRHGWRVVVVLEDRSSLELAATIAAMAKLVVGAEVVVKTDAEEELRELMERNRERAAELVAAAEAALAAE
B15: FBXL12_hotspot_59_71 (protein)
chain: MRRVVVRGDPEAALRQARALLEALLELLVRHEGTPQEPRLLELLESTYRELLRTARELGDEAAIAAARAAIEAAEKRLSPELAARLRAAVAAAEAAVEAE
B16: FBXL12_hotspot_35_61 (protein)
chain: MRVVRVVFEGTSVEGARYMALAALLAKEALGAKVEIELSPSESREVRVIAAALRMLAEGKSIEEVKEELGLSEEEVEEMKRLAEELRAETAELLAELKAR
B17: FBXL12_hotspot_109_3 (protein)
chain: KSVIVVLASGSPEHAETTFQTGVEIVKGLAEAGVKVGLLILTTKENEAIAEKALEEVKDYVAVSELVVFPTKEEFEAQLDKVKEEKIKRLEEKLEKLEEE
B18: FBXL12_hotspot_28_54 (protein)
chain: MKIEVKVSGPKEQVAQRILELLEALKQLVEELKKEYKEVKEKDPEKLPEFEKELEEKLEKIKSIAESLVKQAKELGEEAYKKAKEKAEEVKKAIEELKKA
B19: FBXL12_hotspot_52_64 (protein)
chain: MRTVTIRVRIESPDMAMARRTTETAAAIARGLAAAGVRVVLEVEAAHLEALRFATRELARVAAELGAELRVRVHPSLDPEEVERVYREALAEAEAEAAAA
B20: FBXL12_hotspot_52_65 (protein)
chain: MRTVELVLVLQGDDVEAARRLLDRGVAIAEGLKAAGVRVRVVIEYSGSLESVPAVVEAMRRFKALGAEVRVVVSDDPALAEARAALRAAAEELGAEFVVR
B21: FBXL12_hotspot_23_50 (protein)
chain: MRELVLGIGGRPPEEQRAGALRAAELAAAFRPVADRIVVRLGPGVDGAVAAALRRVLEEDYGAEVLSETPEEAVPPEEVEALVAELRAAAEAAEARRRAA
B22: FBXL12_hotspot_23_48 (protein)
chain: MRTLVLSTRGVAPEDREAAARYAAEMIVAAGRAGWRVRVVLQDRESLELAALIAAMARLVTGAEVVVLTDAAEELERLMEERREEARRLVEEARARLDAE
B23: FBXL12_hotspot_28_55 (protein)
chain: MKLEIRVRGPPEEVAKRILELVDAIVEVARQRKEELQRKVEEEGMPEEEARAELEENADRLLSALESLERNAESLPPELREEVLRRIREAREEIERIRKE
B24: FBXL12_hotspot_54_67 (protein)
chain: KTVTLVLRATTVEALRTTLATGVAIAKGLLAAGIRVRVVIRADSEDVLEATRIATRAAAELEALGAEDITVEIKVETEEEREEVEREAARVRAEAEAERA
B25: FBXL12_hotspot_23_46 (protein)
chain: MRTLVIHLTEQSPEEMVKATYYATKLAYLAVKHGWEVVLRASDAVTAMAARIIAEEIERRTGKEVRVEAEERPETAEEAEELRPRFEEAVRKAIEEVEAE
B26: FBXL12_hotspot_28_53 (protein)
chain: MKRTVIVRGEPEQVGQQILALLEAITEQAKALKAQLEANKNGDPAVLAELKEKLAKLESILESLKEEAERIRPQLSPELQARIDAAIEAAEKALKAAKAV
B27: FBXL12_hotspot_35_57 (protein)
chain: MRTVVVQNAGSSLEGVRYAALAALVAVRVLGARLEVQISPDASREQRLILAAAEALASGRPLEEVVAERGLSEEELEEVRRIAEELRAEAERAVAELRAR
B28: FBXL12_hotspot_35_60 (protein)
chain: MRTVRVVFEGTSPEGARYMALAAALAARELGARVEVRLDPSESREVKVIAAALRVLAEGRPLEEVVEELGLTEEEIEEMEKILEELREEVERLSAELRAR
B29: FBXL12_hotspot_35_58 (protein)
chain: MRVVVVRFEGSSEEGALYMATAALLAQRVLGARVVVEIHPDESREVRIIAAALRHLAEGLSWEEIREELGLTEEEMERARELAERLRAEVERLAAELRAR
B30: FBXL12_hotspot_105_2 (protein)
chain: MARVRVGSTGPRALPLTVAGLAFAIYRGDEEEAERLRREAEALIAKRPAAEELRRLLEEAVALARALRAAAEAGDAAAAAAAAARLAAVIDELARLVEAE
B31: FBXL12_hotspot_35_62 (protein)
chain: MRRVVVRFTSPTPEGARYMAVTALLASRELGAEVEIEVAPDASLEIRRIAAALYALVTGVPVSEALARFGLPESEAPAVEAEAERLRAEVDEELARLRAR
B32: FBXL12_hotspot_20_42 (protein)
chain: MLRLRVGVSEDVEANRGSLLRAAELVEAFADRLAAEFPELAEVIARLRETARRAREAAARLPGLSPEEARALVREMSEEIAEVVEEASRAAEAARARRAA

Target: T1, FBXL12, Q9NXK8
Test: median log2 fold change of GCK-ALFA target abundance (FLAG IP / Myc IP barcode read proportion) (log2 ratio); each designed protein is fused to an ALFA-tag nanobody in HEK293 cells to bring the named protein to FLAG-tagged glucokinase (GCK); Myc marks an untargeted standard; higher = target protein stabilised (more abundant)
Conditions: target protein: 3xFLAG-MCP-GCK-ALFA reporter; HEK293 landing pad (RPLP)
Experimental: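 LABEL-seq trans screen in HEK293 landing-pad cells. Each de novo designed 100-aa effector handle, binding the indicated effector (E3 ligase, DUB or autophagy protein), is fused to a constant NbALFA target handle and induced with 2 ug/mL doxycycline. A FLAG-MCP-GCK-ALFA target and a Myc-MCP standard reporter were transfected, and after 48 h circRNA barcodes were recovered by anti-FLAG and anti-Myc IP and sequenced. The value is the median across barcodes (at least 3 per design) of log2(FLAG/Myc read-proportion ratio), with the two transfection replicates pooled. Negative values mean degradation and positive values mean stabilisation of the target.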

Row | Binder | median log2 fold change
1 | B1 | -0.0469
2 | B2 | -0.274
3 | B3 | -0.506
4 | B4 | -0.0113
5 | B5 | 0.0454
6 | B6 | -0.267
7 | B7 | -0.0489
8 | B8 | -0.466
9 | B9 | 0.0803
10 | B10 | -0.777
11 | B11 | -0.347
12 | B12 | -0.0427
13 | B13 | -0.889
14 | B14 | -0.0403
15 | B15 | -0.323
16 | B16 | -0.36

Row | Binder | median log2 fold change
17 | B17 | 0.364
18 | B18 | -0.418
19 | B19 | -0.455
20 | B20 | -0.218
21 | B21 | 0.248
22 | B22 | -0.469
23 | B23 | 0.147
24 | B24 | -0.0916
25 | B25 | -0.32
26 | B26 | 0.0582
27 | B27 | -0.0958
28 | B28 | -0.434
29 | B29 | -0.372
30 | B30 | -0.835
31 | B31 | 0.1
32 | B32 | 0.115

Source: the supplement of paper PMC12632987
